Here are results for nine compounds from PubChem BioAssay (NCI).

This is part of a sample that, as a whole, favours compounds with a hit. Of some 79,000 tested, about 15% had one in any assay. Values without a mark were called inactive. Calls of active or inactive are those of the source. Rule as the data show it: active = growth inhibition above about 70%; inactive = the rest.

Test [1] in a line: NCI Yeast Anticancer Drug Screen. Data for the rad50 strain (AID 155).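 Also: 0% = growth of vehicle-only cultures of the same strain.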 The note with it: S. cerevisiae rad50 strain growth inhibition, active compounds read high. In short, it runs like this:
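DNA repair mutant yeast, compound exposure, growth read-out; inhibition is taken relative to vehicle.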

The nature of test [2]: NCI Yeast Anticancer Drug Screen. Data for the mec2-1 strain (AID 157). To be noted: S. cerevisiae mec2-1 strain, active compounds read high. The essentials: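 mec2-1 yeast strain, carrying an alteration in DNA damage repair or cell cycle control, was exposed to compounds; growth inhibition was measured relative to vehicle-treated controls.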
Test [3] in a line: NCI Yeast Anticancer Drug Screen. Data for the sgs1 mgt1 strain (AID 161).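 Also: 0% = growth of cultures given vehicle only.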 To be noted: S. cerevisiae sgs1 mgt1 strain, active compounds read high. The essentials: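 Compounds are added to genetically altered yeast, and growth is compared with cultures given vehicle alone to give percent inhibition.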
Test [4] in a line: NCI Yeast Anticancer Drug Screen. Data for the cln2 rad14 strain (AID 165).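 Also: 0% = growth equal to vehicle treated cultures.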 To be noted: S. cerevisiae cln2 rad14 strain, active compounds read high. The essentials:
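Yeast carrying cln2 and rad14 alterations (cell cycle control and DNA damage repair) were exposed to compounds. Growth inhibition was measured against vehicle-treated controls.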

Test [5] is described as follows: NCI Yeast Anticancer Drug Screen. Data for the bub3 strain (AID 167). To be noted: S. cerevisiae bub3 mutant strain, active compounds read high. In short, it runs like this:
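In this screen, a yeast mutant lacking normal mitotic checkpoint function is challenged with compound. Relative growth versus vehicle gives the inhibition value.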

Test [6] in a line: NCI Yeast Anticancer Drug Screen. Data for the mlh1 rad18 strain (AID 175). To be noted: S. cerevisiae mlh1 rad18 strain growth inhibition, active compounds read high. The essentials:
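Growth inhibition of the yeast strain was measured after compound exposure and expressed relative to vehicle-treated controls. The strain carries defined defects in DNA damage repair.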

Where [7] appears, read: at 5.0 µM (retest, dose inferred, filed as 0.5).
Where [8] appears, read: at 50.0 µM (retest, dose inferred, filed as 5.0).

With `COc1cc(OC)c(C(c2cc3c(cc2O)OCO3)N2CCOCC2)c(OC)c1` (configuration not stated), the growth inhibition in test [1] (setting [7]) is 2%; in test [1] (setting [8]) it was 99% (active); in test [1] (at 50.0 µM) it was 57.9%; in test [2] (setting [7]), 2%; in test [2] (setting [8]) it was 98% (active); in test [2] (at 50.0 µM), 61.1%. The growth inhibition is -1% in test [3] (setting [7]); 98% (active) in test [3] (setting [8]); 50.3% in test [3] (at 50.0 µM); 0% in test [4] (setting [7]); 99% (active) in test [4] (setting [8]); 23.7% in test [4] (at 50.0 µM). Besides, the growth inhibition is 5% in test [5] (setting [7]); 99% (active) in test [5] (setting [8]); 18.8% in test [5] (at 50.0 µM); -2% in test [6] (setting [7]); 99% (active) in test [6] (setting [8]); 63.2% in test [6] (at 50.0 µM).

Regarding `CCCCC(CC)CN1C(=O)C2C3C=CC(C3)C2C1=O` (configuration not stated), the growth inhibition in test [1] (setting [7]) was -15%; in test [1] (setting [8]), -20%; in test [1] (at 50.0 µM) it was 32.5%; in test [2] (setting [7]) it was -9%; in test [2] (setting [8]) it was -20%; in test [2] (at 50.0 µM), 19.1%. Also, the growth inhibition in test [3] (setting [7]) was -2%; in test [3] (setting [8]) it was -9%; in test [3] (at 50.0 µM), 39.2%; in test [4] (setting [7]) it was 28%; in test [4] (setting [8]), -49%; in test [4] (at 50.0 µM), -4.45%. Besides, the growth inhibition is 3% in test [5] (setting [7]); -26% in test [5] (setting [8]); 39.1% in test [5] (at 50.0 µM); -6% in test [6] (setting [7]); -15% in test [6] (setting [8]); 7.15% in test [6] (at 50.0 µM).

In the case of `CCCCc1cc2c(cc1O)CCC1C2CC[C@@]2(C)C1CC[C@@H]2O` (some centres not stated), the growth inhibition in test [1] (setting [7]) is 5%; in test [1] (setting [8]) it was 96% (active); in test [1] (at 50.0 µM), 67.5%; in test [2] (setting [7]), -6%; in test [2] (setting [8]) it was 95% (active); in test [2] (at 50.0 µM), 78.5% (active). Moreover, the growth inhibition in test [3] (setting [7]) was -5%; in test [3] (setting [8]), 95% (active); in test [3] (at 50.0 µM) it was 80.6% (active); in test [4] (setting [7]), 2%; in test [4] (setting [8]), 97% (active); in test [4] (at 50.0 µM) it was 86.8% (active). Also, the growth inhibition in test [5] (setting [7]) was -27%; in test [5] (setting [8]), 96% (active); in test [5] (at 50.0 µM) it was 81.7% (active); in test [6] (setting [7]), -2%; in test [6] (setting [8]), 96% (active); in test [6] (at 50.0 µM), 84.6% (active).

Consider `CC(C)N(CC(=O)c1ccc2cc(Cl)c3ccccc3c2c1)C(C)C`, for which the growth inhibition in test [1] (setting [7]) was 20%; in test [1] (setting [8]), 97% (active); in test [1] (at 50.0 µM), 99% (active); in test [2] (setting [7]), 34%; in test [2] (setting [8]), 98% (active); in test [2] (at 50.0 µM), 98.6% (active). The growth inhibition is 79% (active) in test [3] (setting [7]); 98% (active) in test [3] (setting [8]); 98.8% (active) in test [3] (at 50.0 µM); 8% in test [4] (setting [7]); 98% (active) in test [4] (setting [8]); 98.2% (active) in test [4] (at 50.0 µM). The growth inhibition in test [5] (setting [7]) is 32%; in test [5] (setting [8]), 97% (active); in test [5] (at 50.0 µM), 98.5% (active); in test [6] (setting [7]), 39%; in test [6] (setting [8]), 98% (active); in test [6] (at 50.0 µM), 98.5% (active).

Regarding `Fc1ccc(CSC(=S)Nc2ccc(F)cc2)cc1`, the growth inhibition in test [1] (setting [7]) was 5%; in test [1] (setting [8]) it was 29%; in test [1] (at 50.0 µM), 69.5%; in test [2] (setting [7]) it was 0%; in test [2] (setting [8]) it was 16%; in test [2] (at 50.0 µM) it was 47.6%. In addition, the growth inhibition was 2% in test [3] (setting [7]); 29% in test [3] (setting [8]); 68.3% in test [3] (at 50.0 µM); -9% in test [4] (setting [7]); -4% in test [4] (setting [8]); 32.5% in test [4] (at 50.0 µM). Also, the growth inhibition in test [5] (setting [7]) was -6%; in test [5] (setting [8]), 8%; in test [5] (at 50.0 µM), 27.6%; in test [6] (setting [7]), -3%; in test [6] (setting [8]), 19%; in test [6] (at 50.0 µM), 78.7% (active).

In the case of `Cc1cc(N)c2cc(OCCOc3ccc4nc(C)cc(N)c4c3)ccc2n1`, the growth inhibition in test [1] (setting [7]) is 68%; in test [1] (setting [8]), 91% (active); in test [1] (at 50.0 µM) it was 97.5% (active); in test [2] (setting [7]), 69%; in test [2] (setting [8]), 94% (active); in test [2] (at 50.0 µM) it was 95.2% (active). For the same compound, the growth inhibition in test [3] (setting [7]) is 77% (active); in test [3] (setting [8]), 93% (active); in test [3] (at 50.0 µM) it was 92.5% (active); in test [4] (setting [7]), 71% (active); in test [4] (setting [8]) it was 92% (active); in test [4] (at 50.0 µM), 84.7% (active). Besides, the growth inhibition is 79% (active) in test [5] (setting [7]); 95% (active) in test [5] (setting [8]); 93.7% (active) in test [5] (at 50.0 µM); 91% (active) in test [6] (setting [7]); 94% (active) in test [6] (setting [8]); 95.2% (active) in test [6] (at 50.0 µM).

In the case of `C#CCn1cnc2c(N)ncnc21`, the growth inhibition was -1% in test [1] (setting [7]); -11% in test [1] (setting [8]); 6.75% in test [1] (at 50.0 µM); 3% in test [2] (setting [7]); -8% in test [2] (setting [8]); 15.8% in test [2] (at 50.0 µM). The growth inhibition in test [3] (setting [7]) is 5%; in test [3] (setting [8]), -13%; in test [3] (at 50.0 µM), 28.4%; in test [4] (setting [7]), 3%; in test [4] (setting [8]) it was -6%; in test [4] (at 50.0 µM), 84.2% (active). The growth inhibition is -4% in test [5] (setting [7]); -16% in test [5] (setting [8]); -6.65% in test [5] (at 50.0 µM); 2% in test [6] (setting [7]); -14% in test [6] (setting [8]); 7.3% in test [6] (at 50.0 µM).

As for `N#C/C=C/C=C/C#N`, the growth inhibition is 1% in test [1] (setting [7]); 2% in test [1] (setting [8]); 24.4% in test [1] (at 50.0 µM); 5% in test [2] (setting [7]); 2% in test [2] (setting [8]); 79.8% (active) in test [2] (at 50.0 µM). In addition, the growth inhibition in test [3] (setting [7]) was 2%; in test [3] (setting [8]), 3%; in test [3] (at 50.0 µM), 6.95%; in test [4] (setting [7]) it was -1%; in test [4] (setting [8]), -3%; in test [4] (at 50.0 µM), 78.4% (active). The growth inhibition in test [5] (setting [7]) was -2%; in test [5] (setting [8]) it was -5%; in test [5] (at 50.0 µM) it was 99.5% (active); in test [6] (setting [7]), -4%; in test [6] (setting [8]) it was -1%; in test [6] (at 50.0 µM) it was 56.3%.

For the compound `Cc1[nH]c2ccccc2c1SCc1ccccc1`, the growth inhibition in test [1] (setting [7]) is -5%; in test [1] (setting [8]), 99% (active); in test [1] (at 50.0 µM), 99.2% (active); in test [2] (setting [7]), 2%; in test [2] (setting [8]), 100% (active); in test [2] (at 50.0 µM), 99.7% (active). Besides, the growth inhibition in test [3] (setting [7]) was 0%; in test [3] (setting [8]), 100% (active); in test [3] (at 50.0 µM), 99.5% (active); in test [4] (setting [7]), -2%; in test [4] (setting [8]) it was 99% (active); in test [4] (at 50.0 µM), 99.3% (active). Besides, the growth inhibition is -6% in test [5] (setting [7]); 99% (active) in test [5] (setting [8]); 99.5% (active) in test [5] (at 50.0 µM); -7% in test [6] (setting [7]); 98% (active) in test [6] (setting [8]); 99.3% (active) in test [6] (at 50.0 µM).
